# Assay results: the supplement of paper PMC8728848
# This is one part of a sample in which the strongest signals are shown more often than they occur.
# Assays:
# Assay in all cases: glycan array binding signal (z-score within array); higher = stronger binding
# Conditions in all cases: glycan notation: IUPAC condensed, linker removed
# Fuc(a1-2)Gal(b1-4)Glc = biological target: Fuc(a1-2)Gal(b1-4)Glc
# How it was run: (§1)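 Glycan array data were curated from 3228 arrays in the Consortium for Functional Glycomics database and kept only where the protein sequence was available. Glycan names were converted to IUPAC-condensed notation, and columns mapping to the same glycan were averaged. The binding signal is a within-array Z-score, averaged across arrays of the same protein sequence at different concentrations or buffers and across linkers. Negative Z-scores can be read as non-binding.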
# [1] = biological target: Fuc(a1-2)Gal(b1-4)[Fuc(a1-3)]GlcNAc
# How it was run: as §1
# Fuc(a1-2)[Gal(a1-3)]Gal = biological target: Fuc(a1-2)[Gal(a1-3)]Gal
# How it was run: as §1
# [2] = biological target: Fuc(a1-2)[GalNAc(a1-3)]Gal(b1-4)[Fuc(a1-3)]GlcNAc
# How it was run: as §1
# [3] = biological target: Fuc(a1-2)[GalNAc(a1-4)]Gal(b1-4)GlcNAc
# How it was run: as §1
# Fuc(a1-3)GlcNAc = biological target: Fuc(a1-3)GlcNAc
# How it was run: as §1
# Gal(a1-2)Gal = biological target: Gal(a1-2)Gal
# How it was run: as §1
# Gal(a1-3)Gal = biological target: Gal(a1-3)Gal
# How it was run: as §1
# Gal(a1-3)Gal(b1-4)Glc = biological target: Gal(a1-3)Gal(b1-4)Glc
# How it was run: as §1
# Gal(a1-6)Glc = biological target: Gal(a1-6)Glc
# How it was run: as §1
# [4] = biological target: Gal(b1-3)GalNAc(b1-4)[Neu5Ac(a2-3)]Gal(b1-4)Glc
# How it was run: as §1
# [5] = biological target: Gal(b1-3)[Neu5Ac(b2-6)]GalNAc
# How it was run: as §1
# [6] = biological target: Gal(b1-4)GalNAc(a1-3)[Fuc(a1-2)]Gal(b1-4)GlcNAc
# How it was run: as §1
# [7] = biological target: Gal(b1-4)GlcNAc(b1-3)Gal(b1-4)GlcNAc(b1-3)Gal(b1-4)GlcNAc
# How it was run: as §1
# [8] = biological target: Gal(b1-4)GlcNAc(b1-3)[Gal(b1-4)GlcNAc(b1-6)]Gal(b1-4)GlcNAc
# How it was run: as §1
# Gal3S(b1-3)GalNAc = biological target: Gal3S(b1-3)GalNAc
# How it was run: as §1
# Gal3S(b1-4)Glc = biological target: Gal3S(b1-4)Glc
# How it was run: as §1
# Gal3S(b1-4)GlcNAc6S = biological target: Gal3S(b1-4)GlcNAc6S
# How it was run: as §1
# GalNAc(b1-3)GalNAc = biological target: GalNAc(b1-3)GalNAc
# How it was run: as §1
# Glc(a1-4)Glc = biological target: Glc(a1-4)Glc
# How it was run: as §1
# GlcNAc(b1-3)Man = biological target: GlcNAc(b1-3)Man
# How it was run: as §1
# GlcNAc(b1-4)GlcNAc = biological target: GlcNAc(b1-4)GlcNAc
# How it was run: as §1
# Kdn(a2-3)Gal(b1-4)GlcNAc = biological target: Kdn(a2-3)Gal(b1-4)GlcNAc
# How it was run: as §1
# [9] = biological target: Man(a1-2)Man(a1-6)[Man(a1-3)]Man(a1-6)[Man(a1-2)Man(a1-2)Man(a1-3)]Man
# How it was run: as §1
# [10] = biological target: Man(a1-2)Man(a1-6)[Man(a1-3)]Man(a1-6)[Man(a1-2)Man(a1-2)Man(a1-3)]Man(b1-4)GlcNAc(b1-4)GlcNAc
# How it was run: as §1
# [11] = biological target: Neu5Ac(a2-3)Gal(b1-4)[Fuc(a1-3)]GlcNAc(b1-3)Gal(b1-4)[Fuc(a1-3)]GlcNAc(b1-3)Gal(b1-4)[Fuc(a1-3)]GlcNAc
# How it was run: as §1
# [12] = biological target: Neu5Ac(a2-6)Gal(b1-4)GlcNAc(b1-3)Gal(b1-4)[Fuc(a1-3)]GlcNAc(b1-3)Gal(b1-4)[Fuc(a1-3)]GlcNAc
# How it was run: as §1
# [13] = biological target: Neu5Ac(a2-8)Neu5Ac(a2-8)Neu5Ac(a2-3)[GalNAc(b1-4)]Gal(b1-4)Glc
# How it was run: as §1
# [14] = biological target: Neu5Ac9Ac(a2-6)Gal(b1-4)GlcNAc
# How it was run: as §1
binder,measurement,setting,value
"NKp30 (Homo sapiens), O14931 (protein) MAWMLLLILIMVHPGSCALWVSQPPEIRTLEGSSAFLPCSFNASQGRLAIGSVTWFRDEVVPGKEVRNGTPERFGRLAPLASSRFLHDHQAELHIRDVRGHDASIYVCRVEVLGLGVGTGNGTRLVVRKEHPQLGAGTHADPEAPEAEGAPSVFLFPPKPKDTLMISRTPEVTCVVVDVSHEDPEVKFNWYVDGVEVHNAKTPREEQYNSTYRVVSVLTVLHQDWLNGKEYKCKVSNKALPAPIEKTISKAKGQPREPQVYTLPPSRDELTKNQVSLTCLVKGFYPSDIAVEWESNGQPENNYKTTPPVLDSDGSFFLYSKLTVDKSRWQQGNVFSCSVMHEALHNHYTQKSLSLSPGK",glycan array binding signal (z-score),Fuc(a1-2)Gal(b1-4)Glc,-0.091
same,glycan array binding signal (z-score),[1],0.195
same,glycan array binding signal (z-score),Fuc(a1-2)[Gal(a1-3)]Gal,0.375
same,glycan array binding signal (z-score),[2],0.416
same,glycan array binding signal (z-score),[3],-0.379
same,glycan array binding signal (z-score),Fuc(a1-3)GlcNAc,13.9
same,glycan array binding signal (z-score),Gal(a1-2)Gal,1.41
same,glycan array binding signal (z-score),Gal(a1-3)Gal,1.89
same,glycan array binding signal (z-score),Gal(a1-3)Gal(b1-4)Glc,2.48
same,glycan array binding signal (z-score),Gal(a1-6)Glc,6.49
same,glycan array binding signal (z-score),[4],-0.671
same,glycan array binding signal (z-score),[5],-0.317
same,glycan array binding signal (z-score),[6],0.071
same,glycan array binding signal (z-score),[7],-0.44
same,glycan array binding signal (z-score),[8],0.041
same,glycan array binding signal (z-score),Gal3S(b1-3)GalNAc,-0.265
same,glycan array binding signal (z-score),Gal3S(b1-4)Glc,-0.02
same,glycan array binding signal (z-score),Gal3S(b1-4)GlcNAc6S,-0.253
same,glycan array binding signal (z-score),GalNAc(b1-3)GalNAc,1.68
same,glycan array binding signal (z-score),Glc(a1-4)Glc,0.053
same,glycan array binding signal (z-score),GlcNAc(b1-3)Man,-0.416
same,glycan array binding signal (z-score),GlcNAc(b1-4)GlcNAc,0.115
same,glycan array binding signal (z-score),Kdn(a2-3)Gal(b1-4)GlcNAc,-0.251
same,glycan array binding signal (z-score),[9],-0.314
same,glycan array binding signal (z-score),[10],-0.41
same,glycan array binding signal (z-score),[11],-0.204
same,glycan array binding signal (z-score),[12],-0.38
same,glycan array binding signal (z-score),[13],-0.221
same,glycan array binding signal (z-score),[14],0.048
